Assay [1] can be described thus: NCI Yeast Anticancer Drug Screen. Data for the rad50 strain (AID 155).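 Also: 0% = growth of vehicle-only cultures of the same strain.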 The settings on record: S. cerevisiae rad50 strain growth inhibition; at 50.0 µM; active compounds read high. Summed up:
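Compounds were tested on a yeast strain with an engineered DNA damage repair alteration; the reported value is growth inhibition normalised to vehicle treatment.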

The nature of assay [2]: NCI Yeast Anticancer Drug Screen. Data for the mec2-1 strain (AID 157). As to conditions: S. cerevisiae mec2-1 strain, at 50.0 µM, active compounds read high. In a few lines:
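Mutant yeast (mec2-1) grown with compound; growth inhibition relative to vehicle control reported.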

Assay [3] can be described thus: NCI Yeast Anticancer Drug Screen. Data for the sgs1 mgt1 strain (AID 161).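 Also: 0% = growth of cultures given vehicle only.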 As to conditions: S. cerevisiae sgs1 mgt1 strain, at 50.0 µM, active compounds read high. In a few lines: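 Percent growth inhibition was derived by comparing compound-exposed mutant yeast with vehicle-exposed cultures. The strain carries alterations in DNA damage repair.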
Assay [4] can be described thus: NCI Yeast Anticancer Drug Screen. Data for the cln2 rad14 strain (AID 165).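 Also: 0% = growth equal to vehicle treated cultures.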 As to conditions: S. cerevisiae cln2 rad14 strain, at 50.0 µM, active compounds read high. In a few lines: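 Readout is yeast growth inhibition versus vehicle-treated controls, using a strain with cln2 and rad14 alterations exposed to compound.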
A short description of assay [5]: NCI Yeast Anticancer Drug Screen. Data for the bub3 strain (AID 167). The settings on record: S. cerevisiae bub3 mutant strain, at 50.0 µM, active compounds read high. In a few lines:
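Growth of a checkpoint-deficient yeast mutant is measured after compound exposure. Values represent inhibition relative to vehicle.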

A short description of assay [6]: NCI Yeast Anticancer Drug Screen. Data for the mlh1 rad18 strain (AID 175). The settings on record: S. cerevisiae mlh1 rad18 strain growth inhibition; at 50.0 µM; active compounds read high. In a few lines: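 Genetically defined yeast (DNA repair-deficient) exposed to compounds; growth inhibition determined relative to vehicle.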

This is part of a sample that, as a whole, favours compounds with a hit. Of some 79,000 tested, about 15% had one in any assay. Unmarked numbers belong to inactive results. Calls of active or inactive are those of the source. Rule as the data show it: active = growth inhibition above about 70%; inactive = the rest.

Turning to `COc1ncnc2ccccc12`, the growth inhibition was -30.9% in assay [1]; -16.8% in assay [2]; -20.8% in assay [3]; -32.8% in assay [4]; -25.2% in assay [5]; -25.1% in assay [6].
For `CCCC#CCN(CCCC)CCCC`, the growth inhibition in assay [1] was -8.95%; in assay [2], 0.15%; in assay [3], -3.8%; in assay [4], -7.9%; in assay [5] it was 58%; in assay [6], -20.1%.
For the molecule `C1CCCN(NC2=NCCO2)CC1`, the growth inhibition was 18.8% in assay [1]; 4.8% in assay [2]; 7.3% in assay [3]; 5.95% in assay [4]; 1.45% in assay [5]; 25.9% in assay [6].
For the molecule `CCCCCC(=C/c1ccccc1)/C=N/N1CCN(/N=C/C(=C/c2ccccc2)CCCCC)CC1`, the growth inhibition in assay [1] is 32.1%; in assay [2], 10.8%; in assay [3], 22.4%; in assay [4] it was 3.2%; in assay [5], -0.85%; in assay [6], 11.2%.
As to `NNC(=S)N/N=C(\c1nc2ccc(Cl)cc2[nH]c1=O)C(O)c1cccc([N+](=O)[O-])c1` (stereo unspecified), the growth inhibition in assay [1] is 48.6%; in assay [2], 27.6%; in assay [3], 12%; in assay [4], -17.1%; in assay [5], 27.4%; in assay [6], -8.4%.
Take `NC(=O)n1ncc(Cl)c(Cl)c1=O`: the growth inhibition was -7.25% in assay [1]; -1.5% in assay [2]; 2.1% in assay [3]; 4.3% in assay [4]; -1.8% in assay [5]; 7.35% in assay [6].
As for `Cc1ccc(NC(=O)NC23CC4CC(CC(F)(C4)C2)C3)cc1`, the growth inhibition was 20.1% in assay [1]; 4.45% in assay [2]; -34% in assay [3]; 0.25% in assay [4]; -3.65% in assay [5]; -12.3% in assay [6].
Consider `Clc1c(Cl)c(CBr)c(Cl)c(-c2c(Cl)c(Cl)c(Cl)c(CBr)c2Cl)c1Cl`, for which the growth inhibition was 2.15% in assay [1]; -4.1% in assay [2]; -2.55% in assay [3]; -25.7% in assay [4]; 2.45% in assay [5]; -1.1% in assay [6].
`O=C(O)c1cc(Cl)ccc1-c1ccc(Cl)cc1C(=O)Nc1ccc2c(c1)Cc1cc(Cl)cc(Cl)c1-2`: the growth inhibition in assay [1] was 96.2% (active); in assay [2] it was 97.5% (active); in assay [3], 97.8% (active); in assay [4] it was 97.2% (active); in assay [5], 95.6% (active); in assay [6], 97.3% (active).
Turning to `Cc1cncc(C)c1P(=O)(O)O`, the growth inhibition in assay [1] was -10.3%; in assay [2], -6.1%; in assay [3], -9.05%; in assay [4], -19.8%; in assay [5], 3.55%; in assay [6], 3.65%.
On to `O=C(O)CN1CCSc2ccccc2CN(CC(=O)O)CCSc2ccccc2C1`, for which the growth inhibition is 4.5% in assay [1]; 3.1% in assay [2]; -2.6% in assay [3]; -32% in assay [4]; 12.7% in assay [5]; -8% in assay [6].
As to `O=C1C(Cc2ccc(O)cc2)NC(=S)N1c1ccccc1` (stereo unspecified), the growth inhibition in assay [1] is 0.6%; in assay [2] it was -9.85%; in assay [3], 24.9%; in assay [4], -2.75%; in assay [5], 20%; in assay [6] it was -19.8%.
Turning to `Nc1nc(N)c2c(n1)NCN(OCOc1ccc(Cl)cc1)C2`, the growth inhibition in assay [1] is -5.05%; in assay [2], -6%; in assay [3], -4.7%; in assay [4] it was -21.8%; in assay [5], 7.75%; in assay [6], 1.55%.
With `O=S(=O)(c1ccccc1)N1CCCCC1`, the growth inhibition in assay [1] is -23.3%; in assay [2] it was 5.05%; in assay [3], 3.45%; in assay [4], -33%; in assay [5], 29.5%; in assay [6] it was 25.6%.
Turning to `C=CCC1(C)C=C(C)C(=O)C(C)=C1`, the growth inhibition in assay [1] is -6.05%; in assay [2] it was -7%; in assay [3], 18.6%; in assay [4], 2.55%; in assay [5], 16.2%; in assay [6] it was 15.1%.
`CCCCC(=O)NCCNC(=O)CCCC`: the growth inhibition is -0.5% in assay [1]; 7% in assay [2]; -1.8% in assay [3]; -18.6% in assay [4]; 14.2% in assay [5]; 9.55% in assay [6].
As to `CCc1cccc(C)c1NC(=O)C(=O)Cc1nc2ccccc2s1`, the growth inhibition was 0.75% in assay [1]; -7.6% in assay [2]; -9.8% in assay [3]; -2.15% in assay [4]; -58% in assay [5]; -6.15% in assay [6].
`CC(=O)N1CC(C)(C)c2c1cc(C)c(O)c2C`: the growth inhibition in assay [1] is 1.85%; in assay [2] it was -47.9%; in assay [3] it was -8.4%; in assay [4], -7.8%; in assay [5], 5.15%; in assay [6] it was -1.8%.
On to `O=C(CCCCCCCC(=O)OC(CCC1CCCO1)CCC1CCCO1)OC(CCC1CCCO1)CCC1CCCO1` (stereo unspecified), for which the growth inhibition is 6.1% in assay [1]; -18.6% in assay [2]; -4.5% in assay [3]; -9.75% in assay [4]; -6.5% in assay [5]; 7.05% in assay [6].
As for `CCOC(=O)c1cc2cc(Cc3ccc4[nH]c(C(=O)OCC)cc4c3)ccc2[nH]1`, the growth inhibition is -12.8% in assay [1]; -21.4% in assay [2]; -26.2% in assay [3]; -26.4% in assay [4]; -32.2% in assay [5]; -43.6% in assay [6].
For the molecule `NC(=O)c1nnn(Cc2ccccc2)c1C(N)=O`, the growth inhibition in assay [1] was -13.9%; in assay [2] it was -11.4%; in assay [3], 12.6%; in assay [4] it was -33.6%; in assay [5], 8%; in assay [6], 3.85%.

The values above are taken from PubChem BioAssay (NCI).
